Results: PubChem BioAssay (NCI)
About 83,000 compounds went through this panel and 20% of them were active in at least one assay; those are over-represented in the sample as a whole.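 Values shown are percent growth following 48 h exposure of cells in 96-well plates to a single concentration of compound; below 10 was considered active.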 The source made the active and inactive calls.

Tests used:
Experiment in all cases: NCI-60 one-dose screen, 48 h (100 = growth as untreated, 0 = no growth, -100 = all killed)
Conditions in all cases: 10 µM
SK-MEL-2 melanoma = tested on: SK-MEL-2 melanoma
EKVX NSCLC = tested on: EKVX NSCLC
SN12C renal = tested on: SN12C renal
UO-31 renal = tested on: UO-31 renal
TK-10 renal = tested on: TK-10 renal
ACHN renal = tested on: ACHN renal
CAKI-1 renal = tested on: CAKI-1 renal
A498 renal = tested on: A498 renal
CCRF-CEM leukemia = tested on: CCRF-CEM leukemia
MOLT-4 leukemia = tested on: MOLT-4 leukemia
SR leukemia = tested on: SR leukemia
RPMI-8226 leukemia = tested on: RPMI-8226 leukemia
OVCAR-8 ovarian = tested on: OVCAR-8 ovarian
OVCAR-5 ovarian = tested on: OVCAR-5 ovarian
OVCAR-4 ovarian = tested on: OVCAR-4 ovarian
SK-OV-3 ovarian = tested on: SK-OV-3 ovarian
IGROV1 ovarian = tested on: IGROV1 ovarian
OVCAR-3 ovarian = tested on: OVCAR-3 ovarian
NCI/ADR-RES ovarian = tested on: NCI/ADR-RES ovarian
HS 578T breast = tested on: HS 578T breast

Measured: growth

CCOc1ccc(/C=N/NC(=O)Cn2nc(Cc3ccccc3)c3onc(C)c3c2=O)cc1
active: SK-MEL-2 melanoma 3.12% | SN12C renal 8.3% | UO-31 renal -2.49% | ACHN renal 6.42% | A498 renal -6.43% | OVCAR-8 ovarian 5.16% | SK-OV-3 ovarian -5.84%
inactive: EKVX NSCLC 23.9% | TK-10 renal 25.6% | CAKI-1 renal 12% | CCRF-CEM leukemia 86.6% | MOLT-4 leukemia 79.6% | SR leukemia 78.1% | RPMI-8226 leukemia 76.2% | OVCAR-5 ovarian 60.9% | OVCAR-4 ovarian 10.6% | IGROV1 ovarian 38.5% | OVCAR-3 ovarian 14.7% | NCI/ADR-RES ovarian 16.1%

O=C(CSc1nnc(-c2c[nH]c3ccccc23)n1-c1ccccc1)Nc1ccc(C(=O)/C=C/c2cccc([N+](=O)[O-])c2)cc1
inactive: SK-MEL-2 melanoma 101% | EKVX NSCLC 83.9% | SN12C renal 104% | UO-31 renal 42.9% | TK-10 renal 115% | ACHN renal 74.3% | CAKI-1 renal 83.7% | A498 renal 95.7% | CCRF-CEM leukemia 96.1% | MOLT-4 leukemia 78% | SR leukemia 75.2% | RPMI-8226 leukemia 13.9% | OVCAR-8 ovarian 97.2% | OVCAR-5 ovarian 103% | OVCAR-4 ovarian 84.2% | SK-OV-3 ovarian 106% | IGROV1 ovarian 82.9% | HS 578T breast 74% | NCI/ADR-RES ovarian 96.3%

COc1ccc(-c2nc(Nc3ccccc3S(N)(=O)=O)c3ccccc3n2)cc1
inactive: SK-MEL-2 melanoma 110% | EKVX NSCLC 65% | SN12C renal 26.3% | UO-31 renal 29.2% | TK-10 renal 67.4% | ACHN renal 15.3% | A498 renal 92% | CCRF-CEM leukemia 64.1% | MOLT-4 leukemia 21.1% | SR leukemia 23% | RPMI-8226 leukemia 14.9% | OVCAR-5 ovarian 48% | OVCAR-4 ovarian 32.7% | SK-OV-3 ovarian 95.3% | IGROV1 ovarian 43.4% | HS 578T breast 42.8% | NCI/ADR-RES ovarian 18%
active: CAKI-1 renal 7.47% | OVCAR-8 ovarian -27% | OVCAR-3 ovarian -20.6%

NS(=O)(=O)c1ccc(NC(=O)CSc2ccc(-c3ccc(Cl)cc3)nn2)c(Br)c1
active: A498 renal 0.192% | OVCAR-8 ovarian 3.04% | OVCAR-3 ovarian 7.69%
inactive: SK-MEL-2 melanoma 82.9% | EKVX NSCLC 47.4% | SN12C renal 39.1% | UO-31 renal 91% | TK-10 renal 94.6% | ACHN renal 24.7% | CAKI-1 renal 67% | CCRF-CEM leukemia 83.7% | MOLT-4 leukemia 90.6% | SR leukemia 66.4% | RPMI-8226 leukemia 72.5% | OVCAR-5 ovarian 73.3% | OVCAR-4 ovarian 29.8% | SK-OV-3 ovarian 60.2% | IGROV1 ovarian 63.4% | NCI/ADR-RES ovarian 70%

Cc1ccc(/C(N)=N/c2sc(-c3ccccc3)nc2-c2ccccc2)cc1
inactive: SK-MEL-2 melanoma 90.7% | EKVX NSCLC 74.2% | SN12C renal 77.8% | UO-31 renal 69.9% | TK-10 renal 100% | ACHN renal 76.3% | CAKI-1 renal 59.8% | A498 renal 91.1% | CCRF-CEM leukemia 26.7% | MOLT-4 leukemia 51.5% | SR leukemia 63.1% | RPMI-8226 leukemia 59.9% | OVCAR-8 ovarian 91.4% | OVCAR-5 ovarian 84.1% | OVCAR-4 ovarian 72% | SK-OV-3 ovarian 87.1% | IGROV1 ovarian 94.3% | OVCAR-3 ovarian 84.7% | NCI/ADR-RES ovarian 89.9%

COc1ccc(C2N(c3ccc(Br)cc3)N=C(C(C)=O)N2[C@H]2[C@H](OC(C)=O)O[C@H](COC(C)=O)[C@@H](OC(C)=O)[C@@H]2OC(C)=O)cc1 (stereo not given in full)
inactive: SK-MEL-2 melanoma 77.9% | EKVX NSCLC 59.4% | SN12C renal 79.7% | UO-31 renal 44.5% | TK-10 renal 68.9% | ACHN renal 61.1% | CAKI-1 renal 70.8% | A498 renal 61.3% | CCRF-CEM leukemia 78.8% | MOLT-4 leukemia 54.6% | SR leukemia 75.9% | RPMI-8226 leukemia 41.1% | OVCAR-8 ovarian 78% | OVCAR-5 ovarian 85.6% | OVCAR-4 ovarian 71.6% | SK-OV-3 ovarian 61.4% | IGROV1 ovarian 77.8% | OVCAR-3 ovarian 73.2% | NCI/ADR-RES ovarian 62.1%

O=c1c2ccccc2nc(COc2ccccc2)n1/N=C/c1ccc(F)cc1
inactive: SK-MEL-2 melanoma 94.5% | EKVX NSCLC 92.1% | SN12C renal 86.5% | UO-31 renal 84.4% | TK-10 renal 105% | ACHN renal 91.1% | CAKI-1 renal 94.3% | A498 renal 106% | CCRF-CEM leukemia 86.2% | MOLT-4 leukemia 72.9% | SR leukemia 78.2% | RPMI-8226 leukemia 71.7% | OVCAR-8 ovarian 94.4% | OVCAR-5 ovarian 94.2% | OVCAR-4 ovarian 76.9% | SK-OV-3 ovarian 114% | IGROV1 ovarian 105% | OVCAR-3 ovarian 114% | HS 578T breast 90.5% | NCI/ADR-RES ovarian 90.8%
